Experimental findings from the supplement of paper PMC10849652 are described below.

The full data set covers some 7,900 targets. This sample favours those with a hit. About 0.6% of all pairs of compound and target were hits. Values without a mark were called inactive.

UniProt Q8N4Q1, sequence (Q8N4Q1 whole entry, looked up): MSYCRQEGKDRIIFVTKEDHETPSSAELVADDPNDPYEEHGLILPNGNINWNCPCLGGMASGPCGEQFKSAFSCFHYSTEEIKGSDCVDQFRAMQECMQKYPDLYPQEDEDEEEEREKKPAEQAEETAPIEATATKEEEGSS
UniProt P14854, sequence (P14854 whole entry, looked up): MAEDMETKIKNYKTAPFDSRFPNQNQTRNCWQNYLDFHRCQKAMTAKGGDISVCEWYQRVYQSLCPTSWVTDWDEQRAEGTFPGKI
UniProt Q14677, sequence (Q14677 whole entry, looked up): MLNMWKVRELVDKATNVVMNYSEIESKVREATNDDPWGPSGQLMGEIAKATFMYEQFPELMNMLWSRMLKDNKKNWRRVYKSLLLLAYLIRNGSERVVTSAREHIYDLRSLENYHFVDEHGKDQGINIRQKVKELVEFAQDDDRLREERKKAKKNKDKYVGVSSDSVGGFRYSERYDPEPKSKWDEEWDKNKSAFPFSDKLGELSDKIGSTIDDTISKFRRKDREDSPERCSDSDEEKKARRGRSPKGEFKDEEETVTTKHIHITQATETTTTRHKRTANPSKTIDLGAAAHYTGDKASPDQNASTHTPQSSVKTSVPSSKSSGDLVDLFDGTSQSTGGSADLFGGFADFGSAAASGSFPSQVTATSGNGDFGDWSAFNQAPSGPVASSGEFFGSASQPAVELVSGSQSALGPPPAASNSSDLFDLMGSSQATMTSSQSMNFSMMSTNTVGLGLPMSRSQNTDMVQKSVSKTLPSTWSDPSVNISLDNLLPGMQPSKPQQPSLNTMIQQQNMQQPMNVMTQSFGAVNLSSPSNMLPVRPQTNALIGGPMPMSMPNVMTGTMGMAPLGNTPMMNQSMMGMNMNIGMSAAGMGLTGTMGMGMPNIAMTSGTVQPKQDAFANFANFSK
UniProt Q12873, sequence (Q12873 whole entry, looked up): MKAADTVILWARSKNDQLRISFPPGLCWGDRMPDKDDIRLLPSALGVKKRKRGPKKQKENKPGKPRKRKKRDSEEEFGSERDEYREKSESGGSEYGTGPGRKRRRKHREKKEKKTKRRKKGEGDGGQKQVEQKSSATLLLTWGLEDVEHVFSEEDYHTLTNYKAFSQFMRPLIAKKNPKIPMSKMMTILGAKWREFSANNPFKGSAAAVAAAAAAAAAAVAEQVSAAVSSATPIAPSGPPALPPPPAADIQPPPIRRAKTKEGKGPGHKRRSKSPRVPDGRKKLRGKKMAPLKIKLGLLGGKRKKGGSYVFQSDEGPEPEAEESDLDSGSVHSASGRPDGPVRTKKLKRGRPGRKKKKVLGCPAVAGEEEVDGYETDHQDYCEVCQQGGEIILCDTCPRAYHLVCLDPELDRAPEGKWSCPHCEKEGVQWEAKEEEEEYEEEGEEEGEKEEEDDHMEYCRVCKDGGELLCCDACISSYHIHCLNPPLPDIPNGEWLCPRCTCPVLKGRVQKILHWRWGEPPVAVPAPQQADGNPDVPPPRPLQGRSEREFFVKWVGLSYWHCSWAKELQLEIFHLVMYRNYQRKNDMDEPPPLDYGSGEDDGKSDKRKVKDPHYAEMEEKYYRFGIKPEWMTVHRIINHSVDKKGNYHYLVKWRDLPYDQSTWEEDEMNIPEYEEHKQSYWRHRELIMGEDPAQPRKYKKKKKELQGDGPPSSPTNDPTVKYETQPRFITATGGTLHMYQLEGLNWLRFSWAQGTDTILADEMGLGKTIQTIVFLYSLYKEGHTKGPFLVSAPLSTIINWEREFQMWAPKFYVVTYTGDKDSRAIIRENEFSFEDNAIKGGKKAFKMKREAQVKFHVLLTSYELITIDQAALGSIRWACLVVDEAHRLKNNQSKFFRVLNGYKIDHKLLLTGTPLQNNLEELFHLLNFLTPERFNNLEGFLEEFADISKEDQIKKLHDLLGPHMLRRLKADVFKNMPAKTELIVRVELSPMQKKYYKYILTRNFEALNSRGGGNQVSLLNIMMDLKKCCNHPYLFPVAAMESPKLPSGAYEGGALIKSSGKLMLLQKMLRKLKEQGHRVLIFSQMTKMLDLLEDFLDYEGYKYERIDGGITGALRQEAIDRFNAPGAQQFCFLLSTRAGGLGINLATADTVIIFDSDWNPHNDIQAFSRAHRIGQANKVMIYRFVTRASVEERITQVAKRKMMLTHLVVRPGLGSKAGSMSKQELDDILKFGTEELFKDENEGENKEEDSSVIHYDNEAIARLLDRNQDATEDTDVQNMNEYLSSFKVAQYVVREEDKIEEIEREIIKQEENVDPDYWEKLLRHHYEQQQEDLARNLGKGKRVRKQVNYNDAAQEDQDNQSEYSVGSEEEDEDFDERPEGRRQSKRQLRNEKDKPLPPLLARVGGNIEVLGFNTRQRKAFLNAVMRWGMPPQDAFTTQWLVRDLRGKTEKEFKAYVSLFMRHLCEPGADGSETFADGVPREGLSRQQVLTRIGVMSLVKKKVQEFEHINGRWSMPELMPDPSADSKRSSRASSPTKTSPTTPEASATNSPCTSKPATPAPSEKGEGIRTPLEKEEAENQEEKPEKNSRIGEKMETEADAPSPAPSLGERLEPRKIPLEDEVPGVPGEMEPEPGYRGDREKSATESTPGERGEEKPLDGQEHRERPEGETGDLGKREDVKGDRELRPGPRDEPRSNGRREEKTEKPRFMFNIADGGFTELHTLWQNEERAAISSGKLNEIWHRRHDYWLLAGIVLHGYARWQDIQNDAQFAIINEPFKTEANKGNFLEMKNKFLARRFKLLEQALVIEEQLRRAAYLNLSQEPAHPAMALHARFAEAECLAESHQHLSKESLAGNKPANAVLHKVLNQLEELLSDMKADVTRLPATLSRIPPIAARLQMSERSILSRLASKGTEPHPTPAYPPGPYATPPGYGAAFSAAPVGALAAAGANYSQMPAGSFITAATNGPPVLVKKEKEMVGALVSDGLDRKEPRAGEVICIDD
UniProt Q13555, sequence (Q13555 whole entry, looked up): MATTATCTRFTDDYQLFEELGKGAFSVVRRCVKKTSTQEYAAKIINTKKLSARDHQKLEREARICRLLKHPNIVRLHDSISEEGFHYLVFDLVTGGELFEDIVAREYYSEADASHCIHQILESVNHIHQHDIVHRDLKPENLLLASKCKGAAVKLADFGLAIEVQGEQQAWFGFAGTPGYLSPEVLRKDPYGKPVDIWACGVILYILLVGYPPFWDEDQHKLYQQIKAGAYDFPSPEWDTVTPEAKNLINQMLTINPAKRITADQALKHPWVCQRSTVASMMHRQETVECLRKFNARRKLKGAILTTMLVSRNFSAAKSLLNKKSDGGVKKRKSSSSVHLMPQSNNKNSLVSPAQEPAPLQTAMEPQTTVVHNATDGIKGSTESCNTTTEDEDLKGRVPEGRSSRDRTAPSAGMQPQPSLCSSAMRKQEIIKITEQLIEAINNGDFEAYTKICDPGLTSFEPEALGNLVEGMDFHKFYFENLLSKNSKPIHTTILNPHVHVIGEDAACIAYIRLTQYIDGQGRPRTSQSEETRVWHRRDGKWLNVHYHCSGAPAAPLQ
UniProt O43529, sequence (O43529 whole entry, looked up): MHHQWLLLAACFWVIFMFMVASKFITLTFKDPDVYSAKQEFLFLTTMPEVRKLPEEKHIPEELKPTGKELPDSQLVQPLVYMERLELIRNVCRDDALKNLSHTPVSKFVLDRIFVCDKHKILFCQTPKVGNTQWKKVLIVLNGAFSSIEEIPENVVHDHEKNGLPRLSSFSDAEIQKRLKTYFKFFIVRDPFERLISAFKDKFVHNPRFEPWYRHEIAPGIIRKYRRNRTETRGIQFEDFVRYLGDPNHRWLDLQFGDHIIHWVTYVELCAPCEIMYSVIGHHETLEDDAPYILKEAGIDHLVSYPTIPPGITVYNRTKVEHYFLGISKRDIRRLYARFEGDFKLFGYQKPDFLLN
UniProt P46527, sequence (P46527 whole entry, looked up): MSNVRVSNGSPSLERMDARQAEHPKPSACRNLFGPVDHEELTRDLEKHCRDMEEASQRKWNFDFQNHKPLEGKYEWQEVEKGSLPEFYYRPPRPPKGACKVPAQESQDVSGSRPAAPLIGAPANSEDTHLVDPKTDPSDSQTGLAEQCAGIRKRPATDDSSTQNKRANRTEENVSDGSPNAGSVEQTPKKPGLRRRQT
UniProt P42574, sequence (P42574 whole entry, looked up): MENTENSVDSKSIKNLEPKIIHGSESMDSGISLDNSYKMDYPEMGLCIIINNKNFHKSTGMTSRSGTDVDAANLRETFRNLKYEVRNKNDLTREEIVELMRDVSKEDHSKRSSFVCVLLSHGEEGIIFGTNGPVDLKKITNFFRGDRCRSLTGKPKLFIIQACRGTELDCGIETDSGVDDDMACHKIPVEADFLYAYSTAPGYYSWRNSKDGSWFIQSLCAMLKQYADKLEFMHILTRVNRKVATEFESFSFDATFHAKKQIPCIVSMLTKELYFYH
UniProt Q8NHZ8, sequence (Q8NHZ8 whole entry, looked up): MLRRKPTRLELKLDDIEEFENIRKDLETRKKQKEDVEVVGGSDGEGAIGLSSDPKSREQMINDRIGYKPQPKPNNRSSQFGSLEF
UniProt O95319, sequence (O95319 whole entry, looked up): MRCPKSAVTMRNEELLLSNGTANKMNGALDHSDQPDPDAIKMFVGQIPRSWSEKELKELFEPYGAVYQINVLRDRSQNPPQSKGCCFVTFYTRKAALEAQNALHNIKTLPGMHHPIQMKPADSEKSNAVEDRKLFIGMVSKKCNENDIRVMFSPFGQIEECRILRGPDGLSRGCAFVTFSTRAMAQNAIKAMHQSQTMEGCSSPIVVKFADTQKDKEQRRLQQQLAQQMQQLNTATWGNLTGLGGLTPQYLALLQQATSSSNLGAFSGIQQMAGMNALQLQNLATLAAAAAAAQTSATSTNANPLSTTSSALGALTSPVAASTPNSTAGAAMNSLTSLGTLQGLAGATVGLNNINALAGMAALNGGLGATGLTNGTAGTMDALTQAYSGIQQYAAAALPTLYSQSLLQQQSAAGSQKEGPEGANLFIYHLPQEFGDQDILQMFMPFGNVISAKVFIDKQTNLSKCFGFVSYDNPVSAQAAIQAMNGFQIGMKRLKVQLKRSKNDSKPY
UniProt Q6P5X5, sequence (Q6P5X5 whole entry, looked up): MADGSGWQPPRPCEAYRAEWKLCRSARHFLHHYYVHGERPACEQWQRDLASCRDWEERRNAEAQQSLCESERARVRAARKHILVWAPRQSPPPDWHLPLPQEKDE

Compound in one assay: C1=CC=C(C=C1)[C@H](COC2=CC3=C(C=C2)NC(=O)N3)NC(=O)C4=CC=CN(C4=O)CC5=CC(=C(C=C5)F)F
Nature of the assay: log2 fold change, soluble protein after heating vs DMSO (PISA); higher = thermal stabilisation; K562 cells, 10 uM, 30 min; active = over 0.2 and 3.5 SD of the protein, either way, in both replicates (recomputed). A digest of the protocol:
(§1)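 K562 cells (2×10^6 cells/mL) were treated with 10 μM compound for 30 min, and aliquots were heated for 3 min over 48°C-58°C. Pooled aliquots were extracted in PBS with 0.5% NP-40 at 4°C, and the supernatant after 21,000xg for 90 min was measured by TMTpro 16plex LC-MS/MS with channel sums equalised. Reported thermal stability, relative to control samples and from duplicates, is a log2 fold change.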
In the case of CLCN3 isoform 2 (UniProt P51790), the log2 fold change was 0.044.
On the same count and under the same terms, the value for CSTF3 (UniProt Q12996) was -0.005; that for CAMK2G isoform 6 (UniProt Q13555) was -0.017; that for C19orf53 (UniProt Q9UNZ5) was 0.105.
As to C22orf39 (UniProt Q6P5X5), the log2 fold change was 0.126.
Take CLASP2 isoform 3 (UniProt O75122): the log2 fold change was -0.065.
In the case of CCNC (UniProt P24863), the log2 fold change was -0.139.
For the target CELF2 isoform 3 (UniProt O95319), the log2 fold change is -0.005.
Same read-out and setting: for CDK8 (UniProt P49336) the value was 0.
For the target CDK17 isoform 2 (UniProt Q00537), the log2 fold change was -0.095.
Same read-out and setting: for CAVIN1 (UniProt Q6NZI2) the value was 0.017; for CCDC57 (UniProt Q2TAC2), 0.015.
Same read-out and setting: for CDC25B isoform 4 (UniProt P30305) the value was 0.107.
With CDC37L1 (UniProt Q7L3B6), the log2 fold change is -0.009.
The same measure, in the same setting: the value for CDK4 (UniProt P11802) was 0.012; that for CHST11 (UniProt Q9NPF2) was 0.018.
In the case of CLTB (UniProt P09497), the log2 fold change is 0.021.
On the same count and under the same terms, the value for CNDP2 (UniProt Q96KP4) was -0.006; that for CDC26 (UniProt Q8NHZ8) was 0.05.
Still for that read-out and setting: the value for CCDC9 (UniProt Q9Y3X0) was -0.019; that for CDKN1B (UniProt P46527) was -0.009; that for CNN2 (UniProt Q99439) was -0.061.
For the target CHST10 (UniProt O43529), the log2 fold change was 0.004.
The same measure, in the same setting: for CASP2 (UniProt P42575) the value was -0.039.
Still for that read-out and setting: the value for CLPTM1L (UniProt Q96KA5) was -0.011; that for CNTN4 (UniProt Q8IWV2) was 0.093; that for CIT isoform 4 (UniProt O14578) was -0.055.
CIR1 (UniProt Q86X95): the log2 fold change was -0.075.
COX6B1 (UniProt P14854): the log2 fold change is 0.007.
On to COQ9 (UniProt O75208), for which the log2 fold change is -0.068.
On the same count and under the same terms, for CLINT1 (UniProt Q14677) the value was 0.063; for CASP3 (UniProt P42574), 0.018.
Turning to CHCHD4 isoform 2 (UniProt Q8N4Q1), the log2 fold change was 0.08.
Same read-out and setting: the value for CHD3 isoform 3 (UniProt Q12873) was -0.104; that for CHMP4C (UniProt Q96CF2) was -0.002.

Compound in another assay: CC1=C(SC2=C1C(=N[C@H](C3=NN=C(N32)C)CC(=O)N)C4=CC=C(C=C4)Cl)C
Described as above. A digest of the protocol:
as §1
CLCN3 isoform 2 (UniProt P51790): the log2 fold change is -0.006.
Regarding CSTF3 (UniProt Q12996), the log2 fold change was 0.064.
On the same count and under the same terms, the value for CAMK2G isoform 6 (UniProt Q13555) was 0.054; that for C19orf53 (UniProt Q9UNZ5) was -0.258.
On the same count and under the same terms, the value for C22orf39 (UniProt Q6P5X5) was 0.145.
Same read-out and setting: the value for CLASP2 isoform 3 (UniProt O75122) was 0.053; that for CCNC (UniProt P24863) was -0.172.
On to CELF2 isoform 3 (UniProt O95319), for which the log2 fold change is 0.119.
CDK8 (UniProt P49336): the log2 fold change is -0.043.
Same read-out and setting: the value for CDK17 isoform 2 (UniProt Q00537) was -0.006; that for CAVIN1 (UniProt Q6NZI2) was -0.127.
Regarding CCDC57 (UniProt Q2TAC2), the log2 fold change was 0.262 (active).
In the case of CDC25B isoform 4 (UniProt P30305), the log2 fold change is 0.009.
As to CDC37L1 (UniProt Q7L3B6), the log2 fold change is 0.026.
As to CDK4 (UniProt P11802), the log2 fold change is 0.128.
On the same count and under the same terms, the value for CHST11 (UniProt Q9NPF2) was -0.061; that for CLTB (UniProt P09497) was -0.01; that for CNDP2 (UniProt Q96KP4) was 0.039.
Still for that read-out and setting: for CDC26 (UniProt Q8NHZ8) the value was 0.027; for CCDC9 (UniProt Q9Y3X0), -0.012.
Still for that read-out and setting: the value for CDKN1B (UniProt P46527) was -0.029.
With CNN2 (UniProt Q99439), the log2 fold change was 0.011.
Same read-out and setting: the value for CHST10 (UniProt O43529) was -0.064.
For the target CASP2 (UniProt P42575), the log2 fold change is 0.016.
In the case of CLPTM1L (UniProt Q96KA5), the log2 fold change is 0.013.
The same measure, in the same setting: for CNTN4 (UniProt Q8IWV2) the value was 0.154; for CIT isoform 4 (UniProt O14578), 0.002.
On to CIR1 (UniProt Q86X95), for which the log2 fold change is -0.286.
Still for that read-out and setting: for COX6B1 (UniProt P14854) the value was 0.141; for COQ9 (UniProt O75208), -0.025.
As to CLINT1 (UniProt Q14677), the log2 fold change is 0.131.
For CASP3 (UniProt P42574), the log2 fold change was 0.004.
For the target CHCHD4 isoform 2 (UniProt Q8N4Q1), the log2 fold change was 0.205.
On the same count and under the same terms, for CHD3 isoform 3 (UniProt Q12873) the value was 0.038.
In the case of CHMP4C (UniProt Q96CF2), the log2 fold change was 0.169.
